# Legend:
# Assay in all cases: DAPPL (digital affinity profiling via proximity ligation, sequencing); 10 mM Tris-HCl pH 7.5, 50 mM NaCl, 1 mM DTT, 4% glycerol, room temperature, 30 min; GST-TFs on glutathione beads, 16-mer random dsDNA library, 0.1% formaldehyde crosslink after washing; high values mean tight binding
# FEV = biological target: T1, FEV (Homo sapiens, UniProt Q99581 1-238); details: protein: recombinant; tags: N-terminal GST; dsDNA, one strand shown
# T1 sequence: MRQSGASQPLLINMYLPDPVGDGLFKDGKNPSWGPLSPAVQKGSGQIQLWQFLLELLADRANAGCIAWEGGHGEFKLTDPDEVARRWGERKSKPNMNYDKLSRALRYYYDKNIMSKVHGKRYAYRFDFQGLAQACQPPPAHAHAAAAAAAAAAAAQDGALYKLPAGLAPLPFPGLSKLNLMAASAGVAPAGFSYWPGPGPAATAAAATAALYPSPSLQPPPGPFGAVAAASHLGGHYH
# Outline: (§1)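 A tag-only sample was pooled with DNA-barcoded human transcription factors that had been expressed in yeast as GST fusions and captured on glutathione beads. The pools were incubated for 30 min at room temperature with 200 nmole of a random double-stranded 16-mer DNA library in Tris/NaCl/DTT/glycerol buffer, then washed, crosslinked with 0.1% formaldehyde, proximity-ligated (BsaI/T4 ligase, 1 h, 37 °C), PCR-amplified and sequenced on an Illumina NextSeq500. Binding signal is each hexamer's read frequency for a factor divided by its frequency for the tag-only sample.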
# ETV5 = ETV5 (Homo sapiens, UniProt P41161 1-510); details: protein: recombinant; tags: N-terminal GST; dsDNA, one strand shown
# Outline: as §1
# HSF1 = HSF1 (Homo sapiens, UniProt Q00613 1-529); details: protein: recombinant; tags: N-terminal GST; chain copies: 3; dsDNA, one strand shown
# Outline: as §1
# SPIC = biological target: T2, SPIC (Homo sapiens, UniProt Q8N5J4 1-248); details: protein: recombinant; tags: N-terminal GST; dsDNA, one strand shown
# T2 sequence: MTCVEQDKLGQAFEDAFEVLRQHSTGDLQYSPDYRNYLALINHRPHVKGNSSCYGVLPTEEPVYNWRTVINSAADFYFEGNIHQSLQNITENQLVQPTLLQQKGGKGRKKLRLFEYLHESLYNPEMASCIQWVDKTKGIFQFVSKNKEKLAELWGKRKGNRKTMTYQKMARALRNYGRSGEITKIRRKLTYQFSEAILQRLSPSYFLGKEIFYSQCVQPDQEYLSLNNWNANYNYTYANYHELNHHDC
# Outline: as §1
# ELF4 = ELF4 (Homo sapiens, UniProt Q99607 1-663); details: protein: recombinant; tags: N-terminal GST; dsDNA, one strand shown
# Outline: as §1
# ELK4 = biological target: T3, ELK4 (Homo sapiens, UniProt P28324-2 1-405); details: protein: recombinant; tags: N-terminal GST; dsDNA, one strand shown
# T3 sequence: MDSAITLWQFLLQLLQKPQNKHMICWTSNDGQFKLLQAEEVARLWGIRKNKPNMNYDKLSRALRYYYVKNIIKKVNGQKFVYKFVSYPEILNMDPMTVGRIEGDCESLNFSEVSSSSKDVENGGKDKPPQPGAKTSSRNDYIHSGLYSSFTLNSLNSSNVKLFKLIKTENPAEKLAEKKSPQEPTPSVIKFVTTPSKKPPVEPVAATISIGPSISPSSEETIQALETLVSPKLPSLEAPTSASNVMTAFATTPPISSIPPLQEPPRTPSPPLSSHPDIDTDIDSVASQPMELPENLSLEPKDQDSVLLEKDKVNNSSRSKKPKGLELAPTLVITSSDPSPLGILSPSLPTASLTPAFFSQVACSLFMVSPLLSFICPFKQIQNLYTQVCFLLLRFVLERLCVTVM
# Outline: as §1
# ETV2 = biological target: T4, ETV2 (Homo sapiens, UniProt O00321 1-342); details: protein: recombinant; tags: N-terminal GST; dsDNA, one strand shown
# T4 sequence: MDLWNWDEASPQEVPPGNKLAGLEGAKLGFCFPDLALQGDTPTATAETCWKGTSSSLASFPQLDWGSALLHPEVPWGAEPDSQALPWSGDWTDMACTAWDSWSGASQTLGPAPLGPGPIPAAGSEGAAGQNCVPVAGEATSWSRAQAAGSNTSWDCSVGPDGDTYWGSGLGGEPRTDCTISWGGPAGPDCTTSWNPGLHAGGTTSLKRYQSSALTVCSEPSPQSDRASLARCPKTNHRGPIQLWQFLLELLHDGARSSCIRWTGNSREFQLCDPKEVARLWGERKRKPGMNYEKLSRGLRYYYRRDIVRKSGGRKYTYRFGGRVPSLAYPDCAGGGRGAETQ
# Outline: as §1
# ELF3 = biological target: T5, ELF3 (Homo sapiens, UniProt P78545 1-371); details: protein: recombinant; tags: N-terminal GST; dsDNA, one strand shown
# T5 sequence: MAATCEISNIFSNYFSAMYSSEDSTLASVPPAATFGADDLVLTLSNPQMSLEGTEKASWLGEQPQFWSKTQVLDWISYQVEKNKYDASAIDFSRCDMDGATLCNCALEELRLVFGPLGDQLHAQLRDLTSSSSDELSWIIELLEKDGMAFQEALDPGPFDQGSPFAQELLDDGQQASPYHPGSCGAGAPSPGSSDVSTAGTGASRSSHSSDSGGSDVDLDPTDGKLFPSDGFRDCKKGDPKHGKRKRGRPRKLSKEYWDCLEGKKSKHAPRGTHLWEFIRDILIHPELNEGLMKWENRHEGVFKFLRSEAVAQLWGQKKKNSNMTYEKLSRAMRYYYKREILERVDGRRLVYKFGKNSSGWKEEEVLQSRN
# Outline: as §1
# CRX = CRX (Homo sapiens, UniProt O43186 1-299); details: protein: recombinant; tags: N-terminal GST; dsDNA, one strand shown
# Outline: as §1
# ETV1 = ETV1 (Homo sapiens, UniProt P50549 1-477); details: protein: recombinant; tags: N-terminal GST; dsDNA, one strand shown
# Outline: as §1
# ERF = biological target: T6, ERF (Homo sapiens, UniProt P50548 1-548); details: protein: recombinant; tags: N-terminal GST; dsDNA, one strand shown
# T6 sequence: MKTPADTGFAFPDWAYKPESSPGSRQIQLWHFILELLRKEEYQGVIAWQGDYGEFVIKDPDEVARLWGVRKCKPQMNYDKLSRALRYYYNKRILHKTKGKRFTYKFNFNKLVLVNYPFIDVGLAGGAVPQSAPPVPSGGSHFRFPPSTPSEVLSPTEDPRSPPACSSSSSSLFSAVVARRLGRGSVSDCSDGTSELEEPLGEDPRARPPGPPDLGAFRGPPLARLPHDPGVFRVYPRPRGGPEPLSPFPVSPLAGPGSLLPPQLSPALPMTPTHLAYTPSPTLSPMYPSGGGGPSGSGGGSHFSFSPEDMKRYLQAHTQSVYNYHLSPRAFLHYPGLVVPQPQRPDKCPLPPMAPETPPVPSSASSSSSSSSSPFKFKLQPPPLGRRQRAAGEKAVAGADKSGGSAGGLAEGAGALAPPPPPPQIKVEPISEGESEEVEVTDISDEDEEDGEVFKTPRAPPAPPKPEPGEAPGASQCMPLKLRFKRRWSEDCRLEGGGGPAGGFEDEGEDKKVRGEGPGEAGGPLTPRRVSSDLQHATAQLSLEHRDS
# Outline: as §1
# ETV3L = biological target: T7, ETV3L (Homo sapiens, UniProt Q6ZN32 1-361); details: protein: recombinant; tags: N-terminal GST; dsDNA, one strand shown
# T7 sequence: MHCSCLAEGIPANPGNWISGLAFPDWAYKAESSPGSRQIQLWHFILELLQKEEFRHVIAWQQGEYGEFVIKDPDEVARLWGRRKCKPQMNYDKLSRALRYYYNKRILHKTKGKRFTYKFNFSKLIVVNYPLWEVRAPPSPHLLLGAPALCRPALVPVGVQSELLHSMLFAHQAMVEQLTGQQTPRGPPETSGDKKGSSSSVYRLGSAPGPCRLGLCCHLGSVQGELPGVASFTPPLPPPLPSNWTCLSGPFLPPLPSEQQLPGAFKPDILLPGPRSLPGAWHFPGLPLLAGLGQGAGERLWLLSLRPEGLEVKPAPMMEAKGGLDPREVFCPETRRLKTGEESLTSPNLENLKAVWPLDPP
# Outline: as §1
# ETS2 = biological target: T8, ETS2 (Homo sapiens, UniProt P15036 1-469); details: protein: recombinant; tags: N-terminal GST; dsDNA, one strand shown
# T8 sequence: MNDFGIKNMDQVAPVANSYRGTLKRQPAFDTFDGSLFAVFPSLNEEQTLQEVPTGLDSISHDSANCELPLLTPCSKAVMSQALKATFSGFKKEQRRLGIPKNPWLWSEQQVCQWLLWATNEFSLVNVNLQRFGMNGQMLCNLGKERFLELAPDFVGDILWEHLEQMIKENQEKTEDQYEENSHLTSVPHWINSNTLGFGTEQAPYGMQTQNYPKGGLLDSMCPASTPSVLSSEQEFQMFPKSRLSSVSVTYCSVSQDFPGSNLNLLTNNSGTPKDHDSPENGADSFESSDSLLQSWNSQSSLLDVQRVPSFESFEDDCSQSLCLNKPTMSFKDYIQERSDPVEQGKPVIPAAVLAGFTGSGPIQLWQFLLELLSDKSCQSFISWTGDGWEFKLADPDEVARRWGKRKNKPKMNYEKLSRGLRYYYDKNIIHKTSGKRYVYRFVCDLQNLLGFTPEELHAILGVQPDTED
# Outline: as §1
# SPDEF = biological target: T9, SPDEF (Homo sapiens, UniProt O95238 1-335); details: protein: recombinant; tags: N-terminal GST; dsDNA, one strand shown
# T9 sequence: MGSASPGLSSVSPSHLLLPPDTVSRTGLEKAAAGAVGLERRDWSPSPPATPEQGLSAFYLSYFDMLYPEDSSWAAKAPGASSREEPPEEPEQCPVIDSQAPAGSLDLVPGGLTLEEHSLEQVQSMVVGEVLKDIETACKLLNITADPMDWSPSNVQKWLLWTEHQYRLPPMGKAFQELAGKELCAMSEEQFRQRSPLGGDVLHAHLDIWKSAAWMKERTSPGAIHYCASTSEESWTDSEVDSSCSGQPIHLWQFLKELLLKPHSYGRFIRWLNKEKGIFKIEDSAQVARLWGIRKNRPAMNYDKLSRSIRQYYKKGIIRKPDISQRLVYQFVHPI
# Outline: as §1
# ETV7 = biological target: T10, ETV7 (Homo sapiens, UniProt Q9Y603 1-341); details: protein: recombinant; tags: N-terminal GST; dsDNA, one strand shown
# T10 sequence: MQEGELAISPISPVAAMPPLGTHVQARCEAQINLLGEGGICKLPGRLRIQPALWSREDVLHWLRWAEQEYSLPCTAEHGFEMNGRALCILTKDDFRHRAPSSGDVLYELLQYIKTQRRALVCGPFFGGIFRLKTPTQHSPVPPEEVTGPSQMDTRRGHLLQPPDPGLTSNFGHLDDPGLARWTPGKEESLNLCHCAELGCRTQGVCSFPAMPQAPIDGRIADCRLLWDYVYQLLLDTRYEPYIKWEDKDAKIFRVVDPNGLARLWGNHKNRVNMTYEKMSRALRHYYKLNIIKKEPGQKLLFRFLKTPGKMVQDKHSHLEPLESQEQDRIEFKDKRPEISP
# Outline: as §1
# ELF5 = biological target: T11, ELF5 (Homo sapiens, UniProt Q9UKW6-2 1-255); details: protein: recombinant; tags: N-terminal GST; dsDNA, one strand shown
# T11 sequence: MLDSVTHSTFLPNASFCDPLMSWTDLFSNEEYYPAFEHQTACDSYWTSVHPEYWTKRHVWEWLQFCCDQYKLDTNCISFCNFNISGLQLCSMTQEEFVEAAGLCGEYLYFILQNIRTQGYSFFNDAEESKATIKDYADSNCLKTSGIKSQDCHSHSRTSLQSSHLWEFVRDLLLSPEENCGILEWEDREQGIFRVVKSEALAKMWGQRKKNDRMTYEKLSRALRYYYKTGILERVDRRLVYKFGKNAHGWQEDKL
# Outline: as §1
# ETV3 = biological target: T12, ETV3 (Homo sapiens, UniProt P41162-2 1-143); details: protein: recombinant; tags: N-terminal GST; dsDNA, one strand shown
# T12 sequence: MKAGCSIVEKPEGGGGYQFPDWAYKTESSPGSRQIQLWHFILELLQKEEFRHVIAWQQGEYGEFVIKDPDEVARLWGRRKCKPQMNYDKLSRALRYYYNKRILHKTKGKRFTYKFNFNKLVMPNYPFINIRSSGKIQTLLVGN
# Outline: as §1
# ETV6 = ETV6 (Homo sapiens, UniProt P41212 1-452); details: protein: recombinant; tags: N-terminal GST; dsDNA, one strand shown
# Outline: as §1
# ETV1, sequence (P50549 whole entry): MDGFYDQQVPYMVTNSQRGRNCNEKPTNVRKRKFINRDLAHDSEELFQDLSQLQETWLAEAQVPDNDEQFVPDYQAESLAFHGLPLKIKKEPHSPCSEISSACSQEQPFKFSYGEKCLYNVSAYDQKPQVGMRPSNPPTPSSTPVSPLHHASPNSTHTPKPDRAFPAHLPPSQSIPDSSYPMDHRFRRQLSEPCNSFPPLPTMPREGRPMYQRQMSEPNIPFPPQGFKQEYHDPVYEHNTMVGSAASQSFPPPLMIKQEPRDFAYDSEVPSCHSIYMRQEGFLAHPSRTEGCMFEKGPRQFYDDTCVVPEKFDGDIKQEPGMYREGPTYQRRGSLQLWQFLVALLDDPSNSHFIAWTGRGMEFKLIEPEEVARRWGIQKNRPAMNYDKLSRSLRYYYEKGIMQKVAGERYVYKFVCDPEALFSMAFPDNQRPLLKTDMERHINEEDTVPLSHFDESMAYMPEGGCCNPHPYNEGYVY
# CRX, sequence (O43186 whole entry): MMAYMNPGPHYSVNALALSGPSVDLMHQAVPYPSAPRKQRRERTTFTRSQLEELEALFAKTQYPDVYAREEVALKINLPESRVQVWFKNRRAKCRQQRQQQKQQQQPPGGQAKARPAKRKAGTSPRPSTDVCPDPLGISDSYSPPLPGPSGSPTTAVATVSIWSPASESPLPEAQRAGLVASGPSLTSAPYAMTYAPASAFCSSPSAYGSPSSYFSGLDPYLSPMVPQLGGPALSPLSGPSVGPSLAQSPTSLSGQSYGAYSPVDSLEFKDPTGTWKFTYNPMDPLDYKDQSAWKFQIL
# HSF1, sequence (Q00613 whole entry): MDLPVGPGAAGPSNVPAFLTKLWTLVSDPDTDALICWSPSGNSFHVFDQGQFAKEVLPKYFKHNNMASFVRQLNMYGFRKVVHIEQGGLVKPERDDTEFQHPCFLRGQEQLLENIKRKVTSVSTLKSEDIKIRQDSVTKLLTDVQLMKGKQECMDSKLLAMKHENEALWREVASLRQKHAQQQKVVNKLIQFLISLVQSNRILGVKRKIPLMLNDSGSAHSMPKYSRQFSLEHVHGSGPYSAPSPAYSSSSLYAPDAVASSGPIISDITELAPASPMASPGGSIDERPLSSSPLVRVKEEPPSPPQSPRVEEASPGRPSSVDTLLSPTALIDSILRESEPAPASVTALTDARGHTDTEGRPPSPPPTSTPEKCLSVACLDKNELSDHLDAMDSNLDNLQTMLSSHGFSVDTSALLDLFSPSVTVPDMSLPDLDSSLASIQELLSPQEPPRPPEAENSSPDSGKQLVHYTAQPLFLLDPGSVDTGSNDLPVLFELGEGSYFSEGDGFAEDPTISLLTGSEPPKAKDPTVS
# ELF4, sequence (Q99607 whole entry): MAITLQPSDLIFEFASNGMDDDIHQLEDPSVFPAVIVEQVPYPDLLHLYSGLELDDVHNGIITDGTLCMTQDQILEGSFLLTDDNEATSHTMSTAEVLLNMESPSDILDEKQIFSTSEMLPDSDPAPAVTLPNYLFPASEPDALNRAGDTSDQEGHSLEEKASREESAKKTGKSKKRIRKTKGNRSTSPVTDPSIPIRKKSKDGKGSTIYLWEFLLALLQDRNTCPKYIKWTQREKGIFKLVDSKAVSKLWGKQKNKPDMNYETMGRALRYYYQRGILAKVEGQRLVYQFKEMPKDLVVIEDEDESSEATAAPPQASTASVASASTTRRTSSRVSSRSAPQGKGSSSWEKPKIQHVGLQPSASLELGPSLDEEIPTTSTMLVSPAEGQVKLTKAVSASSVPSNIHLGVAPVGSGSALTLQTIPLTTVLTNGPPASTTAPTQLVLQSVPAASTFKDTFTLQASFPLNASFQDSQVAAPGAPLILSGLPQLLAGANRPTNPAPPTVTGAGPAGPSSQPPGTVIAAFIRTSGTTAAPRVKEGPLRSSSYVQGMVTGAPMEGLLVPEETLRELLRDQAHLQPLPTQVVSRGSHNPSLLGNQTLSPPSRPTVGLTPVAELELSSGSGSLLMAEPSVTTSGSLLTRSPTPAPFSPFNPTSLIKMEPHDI
# ETV5, sequence (P41161 whole entry): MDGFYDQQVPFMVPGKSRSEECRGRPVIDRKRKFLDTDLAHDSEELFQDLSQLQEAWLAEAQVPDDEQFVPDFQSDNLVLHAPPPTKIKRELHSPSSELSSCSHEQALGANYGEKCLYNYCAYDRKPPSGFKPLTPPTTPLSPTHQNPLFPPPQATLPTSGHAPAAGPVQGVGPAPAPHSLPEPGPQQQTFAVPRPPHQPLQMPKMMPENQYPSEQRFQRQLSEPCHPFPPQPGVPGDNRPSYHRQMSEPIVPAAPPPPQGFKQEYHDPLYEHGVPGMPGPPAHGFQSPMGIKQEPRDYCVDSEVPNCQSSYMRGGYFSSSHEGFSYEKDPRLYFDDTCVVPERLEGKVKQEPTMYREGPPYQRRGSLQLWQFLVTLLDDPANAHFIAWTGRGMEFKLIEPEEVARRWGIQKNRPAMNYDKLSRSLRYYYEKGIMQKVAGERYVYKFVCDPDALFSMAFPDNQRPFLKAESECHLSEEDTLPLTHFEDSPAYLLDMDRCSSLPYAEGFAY
# ETV6, sequence (P41212 whole entry): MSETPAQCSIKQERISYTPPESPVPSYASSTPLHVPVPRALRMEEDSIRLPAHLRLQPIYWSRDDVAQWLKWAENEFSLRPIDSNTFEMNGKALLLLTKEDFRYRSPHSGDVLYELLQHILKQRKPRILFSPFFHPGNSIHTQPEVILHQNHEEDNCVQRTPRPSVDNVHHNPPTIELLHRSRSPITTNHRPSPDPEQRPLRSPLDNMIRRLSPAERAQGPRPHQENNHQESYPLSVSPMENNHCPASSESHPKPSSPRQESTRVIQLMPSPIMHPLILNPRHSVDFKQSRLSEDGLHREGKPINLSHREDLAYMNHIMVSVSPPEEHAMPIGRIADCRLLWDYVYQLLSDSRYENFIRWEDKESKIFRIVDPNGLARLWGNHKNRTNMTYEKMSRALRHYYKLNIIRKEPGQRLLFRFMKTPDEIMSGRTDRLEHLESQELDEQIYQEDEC
sequence,measurement,setting,value
GCCCCT,binding signal,FEV,"1.39 fold enrichment (6-mer frequency, TF over GST control)"
same,binding signal,ETV5,"1.39 fold enrichment (6-mer frequency, TF over GST control)"
same,binding signal,HSF1,"1.13 fold enrichment (6-mer frequency, TF over GST control)"
same,binding signal,SPIC,"1.22 fold enrichment (6-mer frequency, TF over GST control)"
same,binding signal,ELF4,"1.4 fold enrichment (6-mer frequency, TF over GST control)"
same,binding signal,ELK4,"1.37 fold enrichment (6-mer frequency, TF over GST control)"
same,binding signal,ETV2,"1.28 fold enrichment (6-mer frequency, TF over GST control)"
same,binding signal,ELF3,"1.24 fold enrichment (6-mer frequency, TF over GST control)"
same,binding signal,CRX,"1.12 fold enrichment (6-mer frequency, TF over GST control)"
same,binding signal,ETV1,"1.34 fold enrichment (6-mer frequency, TF over GST control)"
same,binding signal,ERF,"1.27 fold enrichment (6-mer frequency, TF over GST control)"
same,binding signal,ETV3L,"1.3 fold enrichment (6-mer frequency, TF over GST control)"
same,binding signal,ETS2,"1.27 fold enrichment (6-mer frequency, TF over GST control)"
same,binding signal,SPDEF,"1.37 fold enrichment (6-mer frequency, TF over GST control)"
same,binding signal,ETV7,"1.22 fold enrichment (6-mer frequency, TF over GST control)"
same,binding signal,ELF5,"1.2 fold enrichment (6-mer frequency, TF over GST control)"
same,binding signal,ETV3,"1.23 fold enrichment (6-mer frequency, TF over GST control)"
same,binding signal,ETV6,"1.23 fold enrichment (6-mer frequency, TF over GST control)"

# From PMC7862700, “An all-to-all approach to the identification of sequence-specific readers for epigenetic DNA modifications on cytosine”
